{
  "source": "ChEMBL document CHEMBL4513154",
  "about": "“CO-ADD screening of Jain University (India) compounds”",
  "note": "The campaign covered roughly 23,000 compounds. About 30 (0.1%) showed an effect of 50% or more. For the sample, strong results were picked, then their nearest neighbours and some compounds at random. Results with a measured potency or affinity are listed apart.",
  "data": [
    {"system": "Pseudomonas aeruginosa", "conditions": "Concentration 32 ug.mL-1; ASSAY_TEST Inhibition of Bacterial Growth; detection method Absorption (OD600); MEDIA CAMHB; plate type 384well; NBS; CORNING #3640; time 18 hr", "units": {"Inhibition": "%"}, "values": [
      {"smiles": "N=C(Nc1ccccc1Cl)c1cscn1", "Inhibition": 77.11},
      {"smiles": "N=C(Nc1ccccc1)c1cscn1", "Inhibition": 1.73},
      {"smiles": "CCc1ccc(Nc2nc(N)c(-c3nc4ccccc4c(=O)n3-c3ccccc3)s2)cc1", "Inhibition": 12.66}
    ]}
  ]
}
